SENP8 block-1: blocks the human protease SENP8; purified SENP8, Z-RLRGG-aminoluciferin cleavage, luminescence; inhibition, % at 10 µM; hit rate 1.2% among 330,000; AID 2540; in the data active means inhibition above about 50%
Target sequence (Q96LD8 whole entry, looked up): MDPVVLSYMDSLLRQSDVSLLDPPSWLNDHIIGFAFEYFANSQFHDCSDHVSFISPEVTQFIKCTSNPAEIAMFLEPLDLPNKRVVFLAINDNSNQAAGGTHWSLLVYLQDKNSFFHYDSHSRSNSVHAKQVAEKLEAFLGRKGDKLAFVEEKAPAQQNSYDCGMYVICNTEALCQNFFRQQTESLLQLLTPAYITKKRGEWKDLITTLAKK
SENP8 block-2: inhibitors of human SENP8 protease; Q96LD8; recombinant SENP8, Nedd8 substrate fluorescence; inhibition, % at 20 µM; hit rate 0.64% among 360,000; AID 602440; in the data active means inhibition mostly above about 40%, no sharp cut-off; inactive means mostly below about 27%
SENP6 block: blocks the human protease SENP6 | Q9GZR1 | Recombinant SENP6 catalytic domain, aminoluciferin luminescence | inhibition, % at 10 µM | hit rate 1.8% among 330,000;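 active means inhibition above about 50% at the single tested dose, limit read from the data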;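 further: plate controls were DMSO wells with enzyme for no effect and DMSO wells lacking enzyme for full effect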
Target sequence (Q9GZR1 628-1112 limits assumed): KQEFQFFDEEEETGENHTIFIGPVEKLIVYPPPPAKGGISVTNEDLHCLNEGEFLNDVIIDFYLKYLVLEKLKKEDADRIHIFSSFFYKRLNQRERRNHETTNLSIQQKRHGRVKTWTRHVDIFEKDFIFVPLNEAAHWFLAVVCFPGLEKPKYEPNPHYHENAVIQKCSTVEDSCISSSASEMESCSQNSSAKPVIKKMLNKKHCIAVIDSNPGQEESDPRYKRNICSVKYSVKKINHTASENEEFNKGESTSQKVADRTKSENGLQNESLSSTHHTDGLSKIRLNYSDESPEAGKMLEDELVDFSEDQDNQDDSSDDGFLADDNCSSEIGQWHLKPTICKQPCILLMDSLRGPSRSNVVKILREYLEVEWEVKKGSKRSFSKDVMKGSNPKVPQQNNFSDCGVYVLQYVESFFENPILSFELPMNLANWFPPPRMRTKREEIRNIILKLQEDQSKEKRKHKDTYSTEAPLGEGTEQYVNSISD
PPC-1+TRAIL kill: compounds killing PPC-1 cancer cells with TRAIL present (potentiator screen, no TRAIL-free arm); PPC-1 cells + TRAIL, ATPLite viability luminescence; cell killing (% activity), % at 4 µM or 5 µM; hit rate 0.41% among 220,000; AID 1443;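 active means cell killing above 50% in the first pass at 4 µM, then a duplicate retest at 5 µM averaging 50% or more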;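 further: plate controls were cells with TRAIL plus DMSO for no effect and medium-only wells lacking cells for full effect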
TRAIL sens C8: caspase-8 TRAIL sensitization; NB7+C8 cells + TRAIL, ATPlite viability luminescence; inhibition (viability loss, TRAIL sensitization), % at 10 µM; hit rate 1% among 360,000;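 active means compounds causing at least 50% loss of cell viability in the single-dose screen, relative to plate controls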
SENP7 block: inhibitors of human SENP7 protease | recombinant SENP7, Z-RLRGG-aminoluciferin luminescence, 40 min | inhibition, % at 5 µM | hit rate 1.5% among 330,000 | AID 434973;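 active means inhibition above about 50% at the single test dose, limit read from the data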;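 further: plate controls were DMSO with enzyme for no effect and no enzyme buffer wells for full effect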
SENP8 conf: confirmation of human SENP8 protease inhibitors. hit rate 40% among 6,200. shares compounds with SENP7 block. inhibition, % at 12.5 µM. Recombinant SENP8, Z-RLRGG-aminoluciferin luminescence, 60 min. AID 488912;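 active means mean inhibition across replicates above about 50%, limit read from the data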
SENP6 conf: human SENP6 inhibition, confirmed; shares compounds with SENP7 block; recombinant SENP6, Z-RLRGG-aminoluciferin luminescence; inhibition, % at 12.5 µM; hit rate 58% among 6,200
SENP7 conf: confirmation of human SENP7 protease inhibitors | shares compounds with SENP7 block | recombinant SENP7, Z-RLRGG-aminoluciferin luminescence, 40 min | inhibition, % at 12.5 µM | hit rate 69% among 6,200 | AID 488917
Casp3 SENP sel: caspase-3 inhibition (SENP selectivity assay). shares compounds with SENP7 block. purified caspase-3, Z-DEVD-aminoluciferin luminescence, 60 min. inhibition, % at 12.5 µM. hit rate 60% among 6,200;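 active means mean inhibition above about 50%, limit read from the data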;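 further: plate controls were enzyme with DMSO for no effect and wells without caspase-3 for full effect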
SENP luc ctr: luminescence interference (SENP counter-screen) | inhibition, % at 12.5 µM | shares compounds with SENP7 block | hit rate 39% among 6,200 | Pre-incubated SENP8/Z-RLRGG-aminoluciferin, luciferase luminescence interference;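 active means mean inhibition above about 50% when retested at one dose, limit read from the data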;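 further: plate controls were DMSO wells with completed reaction for no effect and substrate without enzyme for full effect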
Starred values were filed as active, the others as inactive; i = inactive; . = no result given. In the library only some 3% were active in any assay of this set; here they are far more common.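 How the source made its calls, unless noted: active means mean inhibition above about 50% in the one-dose retest (limit read from the data); inactive means the rest.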

SMILES	SENP8 block-1	SENP8 block-2	SENP6 block	PPC-1+TRAIL kill	TRAIL sens C8	SENP7 block	SENP8 conf	SENP6 conf	SENP7 conf	Casp3 SENP sel	SENP luc ctr
N/C(=N\OC(=O)c1cccc2ccccc12)c1ccc(Br)cc1	-8.7	-66.6	-20.6	33.8	2.4	6.1	.	.	.	.	.
Cc1ccc(C(=O)Nc2ccc3c(c2)OCO3)cc1	49.8	21.0	69.3*	72.4*	73.5*	2.6	68.4*	67.8*	90.5*	82.8*	19.8
CC(=O)c1ccc(OCc2cc(C(=O)N(C)CC3COc4ccccc4O3)no2)cc1 (stereo unspecified)	.	15.3	.	.	-7.2	.	.	.	.	.	.
CC(=O)Nc1ccc(C(=O)CN2C(=O)NC3(CCCc4ccccc43)C2=O)c(F)c1 (stereo unspecified)	-18.4	-13.6	-10.6	.	-3.7	0.1	.	.	.	.	.
Cc1ccsc1C(=O)OCc1nnc(-c2ccccc2)o1	52.1*	12.4	59.4*	.	-2.9	59.5*	57.1*	54.7*	75.5*	55.5*	50.2*
NC(=O)c1c(NC(=O)c2ccccc2)sc2c1CCc1ccccc1-2	-3.8	-271.7	10.0	4.2	24.1	63.8*	-26.3	-17.5	-5.8	-6.2	-9.1
c1ccc(Nc2nc3ccccc3o2)cc1	89.8*	10.5	96.7*	27.8	36.0	96.8*	10.4	96.8*	-1.1	92.6*	94.3*
c1cc2c(c(CC3CO3)c1CC1CO1)OCCOCCOCCOCCO2 (stereo unspecified)	.	14.0	.	.	-7.5	.	.	.	.	.	.
c1ccc(-c2cnnc(-c3ccccn3)n2)cc1	17.1	25.9	17.5	.	3.1	17.7	.	.	.	.	.
O=C(O)c1ccccc1Nc1ccc(OC(F)F)cc1	55.2*	14.8	10.4	16.4	-6.1	20.6	61.2*	60.2*	80.4*	65.6*	73.9*
O=C1OC(Nc2ccc3ncccc3c2)c2ccccc21 (stereo unspecified)	39.4	-209.8	71.8*	4.9	0.7	-15.7	4.5	1.4	1.2	2.4	-0.3
c1ccc(-c2cnc(-c3ccccn3)nn2)cc1	41.0	16.0	61.3*	.	57.6*	60.3*	45.4	44.2	82.0*	77.3*	53.8*
O=c1cc(-c2ccc3c(c2)OCO3)oc2ccccc12	-4.1	-334.1	-9.0	34.7	37.5	76.7*	-3.4	-1.7	32.0	8.3	-3.8
CCCc1cc(C(=O)Nc2ccccc2SC)no1	1.5	10.0	22.0	12.4	-14.0	2.6	.	.	.	.	.
CCN(Cc1ccc(OC)c(F)c1)C(=O)/C=C/c1ccc(S(=O)(=O)N2CCOCC2)cc1	-4.9	12.9	-4.9	.	9.3	-1.1	.	.	.	.	.
CCCCn1c(/C=N/Nc2nc3ccccc3[nH]2)nc2ccccc21	-10.8	26.3	-11.8	0.4	27.0	3.1	.	.	.	.	.
O=C(CCc1ccccc1)NC1CCS(=O)(=O)C1 (stereo unspecified)	-8.1	3.0	1.5	.	12.9	5.9	.	.	.	.	.
CSc1ccc(/C=N/NC(=O)c2cccs2)cc1	74.0*	-384.6	82.9*	5.4	30.2	88.5*	26.0	66.3*	97.9*	86.3*	85.4*
COc1ccc([C@H]2Cc3cc(O)cc(O)c3C(=O)O2)cc1O	88.3*	-120.6	94.5*	.	-3.8	89.7*	89.0*	87.9*	97.8*	89.5*	91.3*
COc1ccc(C2=Nc3cccc4cccc(c34)N2)cc1	7.6	23.3	11.9	9.7	-17.0	2.0	.	.	.	.	.
Cc1ccnc(NC(=O)c2ccc(C(=O)c3ccccc3)cc2)c1	73.0*	-0.6	79.8*	.	68.9*	69.5*	71.8*	68.9*	93.0*	85.3*	78.0*
COc1ccc(/C(C)=N/N2C(=O)c3ccccc3NC2c2ccc(O)c(OC)c2)cc1 (stereo unspecified)	0.9	-459.6	8.1	17.1	4.1	3.0	.	.	.	.	.
COc1cc(NC(=O)c2ccccc2-n2cnnn2)cc(OC)c1	5.7	17.0	-1.1	.	7.6	-3.2	.	.	.	.	.
CCCCNC(=O)C1Cc2cc(S(=O)(=O)N3CCCCC3)ccc2N1C(C)=O (stereo unspecified)	-3.5	5.9	4.9	.	20.3	-0.2	.	.	.	.	.
O=C(/C=C/Nc1ccc(F)cc1F)c1cccs1	97.0*	-138.5	96.3*	63.0*	93.2*	98.7*	-7.9	99.7*	103.5*	97.8*	26.8
SMILES	SENP8 block-1	SENP8 block-2	SENP6 block	PPC-1+TRAIL kill	TRAIL sens C8	SENP7 block	SENP8 conf	SENP6 conf	SENP7 conf	Casp3 SENP sel	SENP luc ctr
O=C1/C(=C\c2ccc(O)cc2)SC(=S)N1Cc1ccccc1	78.5*	1.5	72.3*	.	-2.4	7.9	59.6*	81.9*	83.8*	20.4	35.9
COc1ccc(C(=O)N2CCCC(Nc3ccc(C)c(C)c3)C2)c(OC)n1 (stereo unspecified)	-1.1	-4.6	-5.8	.	-7.1	-0.4	.	.	.	.	.
COC(=O)c1cccc(N(CC(=O)NC2CCCC2)C(=O)CCC(=O)Nc2cc(C)on2)c1	-3.9	-18.6	-8.2	.	-16.6	6.9	.	.	.	.	.
Nc1nc(-c2cc3ccccc3o2)cs1	39.4	6.8	71.5*	0.5	16.4	39.4	51.6*	53.3*	81.4*	56.0*	11.6
CCOc1ccc(NC(=O)c2nccnc2CO)cc1	14.4	-11.9	52.7*	25.4	49.3	47.5	37.6	34.8	74.1*	82.4*	55.3*
COc1cc(OC)cc(C(=O)Nc2ccc3nc4n(c(=O)c3c2)CCCC4)c1	76.6*	7.1	87.2*	.	-2.1	86.3*	57.8*	82.5*	96.4*	91.6*	80.3*
Cc1cccc(C(=O)Nc2sc3c(c2C(=O)O)CCCC3)c1	93.1*	-83.2	92.8*	.	18.8	69.6*	97.2*	98.1*	102.1*	94.6*	78.8*
COc1ccc2c(c1)Cc1sc(NC(=O)c3ccccc3)nc1-2	91.3*	-24.0	95.1*	20.4	16.1	90.0*	4.2	65.3*	87.9*	65.5*	23.8
COc1cccc(NC(=O)Nc2ccc3c(c2)OCO3)c1	54.7*	-2.7	72.6*	.	29.0	78.9*	54.3*	50.7*	83.5*	74.0*	70.8*
COC(=O)c1cc(NC(=O)/C=C/c2ccc3c(c2)OCO3)cc(C(=O)OC)c1	8.8	-278.2	8.0	13.8	-2.6	2.3	.	.	.	.	.
O=C(Nc1ccc(N2CCCCC2)cc1)c1cncc(Br)c1	29.7	21.7	-35.8	26.4	23.3	52.4*	48.1	37.9	62.1*	67.6*	7.8
Cn1c(O)c(N=NC(=O)c2cc(-c3cccs3)nc3ccccc23)c2ccccc21	0.4	-8.2	-4.5	23.7	48.3	7.8	.	.	.	.	.
CC(/C=C1\SC(=S)N(CC(=O)O)C1=O)=C\c1ccccc1	-21.9	21.7	-27.5	-0.5	2.9	2.1	.	.	.	.	.
